In PubChem BioAssay (EPA / NIEHS) one finds AC50 and outcome data, which are given here for 22 compounds.

Inconclusive results are not listed. Active and inactive are the calls of the source. Rule for the calls, unless noted: active = hit-call score of the fitted dose curve at least 0.9, where 1 is the maximum; inconclusive = response in the unintended direction; inactive = score below 0.9.

Read-out in one assay: xenobiotic metabolism (CYP2C9), CYP2C9 (gene 1559)
Kind of assay: CLD_CYP2C9_48hr: CellzDirect (CLD) Gene Expression Assay for xenobiotic metabolism (CYP1A2) at 48 hours (AID 2283701; active = hit-call score of the fitted dose curve at least 0.9, where 1 is the maximum; inactive = score below 0.9). The essentials:
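Primary human hepatocytes (two donor preparations) dosed daily for two days with test chemicals, 0.2% DMSO vehicle; harvested at 48 h. mRNA induction quantified by qNPA chemiluminescence, fitted for gain of signal against DMSO baseline; cytotoxicity annotated from phase-contrast morphology.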
A word on the AC50: it is the concentration at which the activity in the assay is half-maximal. Turning to `C[N+]1(C)CCCCC1`, the AC50 was 0.4 nM (active). On the same count and under the same terms, as for `CC(C1CC1)C(O)(Cn1cncn1)c1ccc(Cl)cc1` (stereo not drawn), the figure is 91.1 nM (active); as for `CCNc1nc(Cl)nc(NC(C)(C)C#N)n1`, 36.4 nM (active).

Read-out in the next assay: not listed separately
Put plainly: CLD_ACTIN_48hr: CellzDirect (CLD) Gene Expression Assay for Baseline Control (Actin) at 48 hours (AID 2283702). In a few lines: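 Primary human hepatocytes (two donor preparations) dosed daily for two days with ToxCast chemicals at multiple concentrations versus 0.2% DMSO vehicle; harvested at 48 h. Actin mRNA measured as a background control by quantitative nuclease protection assay with chemiluminescence.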
Turning to `CC1(C(=O)Nc2ccc(O)c(Cl)c2Cl)CCCCC1`, the compound was called inactive. Still for that read-out and setting: with `Nc1nc(N)nc(NC2CC2)n1` the entry was “inactive”; with `C[N+]1(C)CCCCC1`, “inactive”; with `CCC(CC)Nc1c([N+](=O)[O-])cc(C)c(C)c1[N+](=O)[O-]`, “inactive”. On the same count and under the same terms, with `Cc1nn(-c2cc(NS(C)(=O)=O)c(Cl)cc2Cl)c(=O)n1C(F)F` the entry was “inactive”; with `CCc1cnc(C2=NC(C)(C(C)C)C(=O)N2)c(C(=O)O)c1` (stereo not drawn), “inactive”; with `COP(=O)(OC)OC(Br)C(Cl)(Cl)Br` (stereo not drawn), “inactive”. As to `COP(=O)(OC)C(O)C(Cl)(Cl)Cl` (stereo not drawn), the outcome was inactive. On the same count and under the same terms, as for `CC1=NNC(=O)N(/N=C/c2cccnc2)C1`, the entry is “inactive”; as for `C[Si](Cn1cncn1)(c1ccc(F)cc1)c1ccc(F)cc1`, “inactive”. Same read-out and setting: as for `S=C1NCCN1`, the entry is “inactive”; as for `CCCOCC(=Nc1ccc(Cl)cc1C(F)(F)F)n1ccnc1`, “inactive”. For `CCCOc1nn(C(=O)NS(=O)(=O)c2ccccc2C(=O)OC)c(=O)n1C`, the compound was classed as inactive. The same measure, in the same setting: as for `CSC1=N[C@@](C)(c2ccccc2)C(=O)N1Nc1ccccc1`, the entry is “inactive”; as for `C=C(C)[C@H]1Cc2c(ccc3c2O[C@@H]2COc4cc(OC)c(OC)cc4[C@@H]2C3=O)O1`, “inactive”; as for `CC(Oc1cccc(Cl)c1)C(=O)O` (stereo not drawn), “inactive”. Same read-out and setting: with `CNC(=O)Oc1cccc2c1OC(C)(C)O2` the entry was “inactive”; with `N#CSCSC#N`, “inactive”; with `CC[C@H](C)[C@H]1O[C@]2(C=C[C@@H]1C)C[C@@H]1C[C@@H](C/C=C(\C)[C@@H](O[C@H]3C[C@H](OC)[C@@H](O[C@H]4C[C@H](OC)[C@@H](NC)[C@H](C)O4)[C@H](C)O3)[C@@H](C)/C=C/C=C3\CO[C@@H]4[C@H](O)C(C)=C[C@@H](C(=O)O1)[C@]34O)O2`, “inactive”. Still for that read-out and setting: with `CNC(=O)ON=C(C)SC` the entry was “inactive”.
